Measurements published in PubChem BioAssay AID540267 (National Center for Advancing Translational Sciences (NCATS), 2011).
Hit rate of the full screen: of about 340,000 compounds, about 530 (0.16%) were called active. Not shown: some 2% with an inconclusive outcome. Rule as the data show it: active = activity change below about -80%; inconclusive = between about -30% and that limit; inactive = weaker than that. The list comes from a sample in which actives are over-represented; it also holds similar structures and randomly drawn compounds.

Experiment: Small Molecules that selectively kill Giardia lamblia: qHTS;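 also: parasites exposed to compound for two days anaerobically before the ATP read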
Conditions: Giardia lamblia trophozoite viability; at 7.66 µM; stronger effect = lower value
Text: Giardia lamblia is a human pathogen afflicting impoverished nations, and the most common cause of outbreaks of diarrhea in the United States. Giardia has been classified by the CDC as a category B bioterrorism organism. The favored anti giardiasis drugs in the US are metronidazole or tinidazole, compounds that have undesirable side effects. Moreover, increasing resistance to drug regimes and recurrence are a concern. It is thus clear that alternative drug treatments are needed.
In a collaboration between the University of Maryland, College Park and the NIH Chemical Genomics Center, a bioluminescence Giardia viability assay based on the trophozoites' ATP content was developed. This assay is suitable for high throughput screening, and miniaturized the assay for compound screening in 1536-well plates. The goal of the project is to screen the Molecular Libraries Small Molecule Repository (MLSMR) for compounds that selectively kill Giardia trophozoites.
NIH Chemical Genomics Center [NCGC]
NIH Molecular Libraries Probe Centers Network [MLPCN]
Assay Submitter (PI): Osnat Herzberg, University of Maryland, College Park, MD.
1. Dispense 2 ul/well media
2. Dispense 23 nl/well compounds
3. Dispense 4 ul/well Giardia trophozoites at a concentration of 100 cells/well
4. Incubate 48 hrs at 37 deg C anaerobically
5. Dispense 4 ul/well ATPLite 1-Step Luminescence assay kit
6. Incubate 15-30 min at room temperature
7. Read luminescence signal on ViewLux plate reader
% is scaled to controls: 0 for no effect and ±100 for the full control effect.

SMILES	activity change
CN(C(=O)c1cc2c(=O)n3ccccc3nc2s1)C1CCCCC1	9.98% (inactive)
Cc1ccc(NC(=O)C(C)OC(=O)Cc2c[nH]c3ccccc23)cc1S(=O)(=O)N1CCOCC1 (stereo unspecified)	-9.72% (inactive)
c1ccc(-c2ccc(OCCN3CCOCC3)cc2)cc1	19.5% (inactive)
O=C1c2ccccc2C(=O)N1c1ccc(S(=O)(=O)N2CCOCC2)c2ccccc12	-26.6% (inactive)
CC1CC(C)(C)CC2(C1)NC(=O)N(CC(=O)Nc1nccs1)C2=O (stereo unspecified)	7.14% (inactive)
COc1ccc(C(=O)Nc2cccc(NC(=O)c3ccc(OC)cc3OC)n2)c(OC)c1	-19% (inactive)
CCc1ccc(OCCCn2c(CCCNC(=O)C3CCCCC3)nc3ccccc32)cc1	-7.56% (inactive)
Cc1cccc(NC(=O)c2ccc([N+](=O)[O-])o2)c1	-85.9% (active)
NS(=O)(=O)c1ccc(NC(=O)CSc2nnc3c(n2)[nH]c2ccccc23)cc1	-21.1% (inactive)
CC(=O)c1c(C)n([O-])c2ccccc2[n+]1=O	-80.7% (active)
COc1ccc(S(=O)(=O)N2CCN(CC(=O)N3c4ccccc4CC3C)CC2)cc1OC (stereo unspecified)	-6.14% (inactive)
Cc1nn(C(C)CC(=O)O)c(C)c1C (stereo unspecified)	7.78% (inactive)
COC(=O)CCc1ccccc1S(=O)(=O)N(CCC(=O)OC)Cc1ccccc1	9.42% (inactive)
O=C(NNC(=O)c1ccccc1[N+](=O)[O-])Nc1ccccc1C(F)(F)F	-21.9% (inactive)
OCCNc1ncnc2oc(-c3ccco3)c(-c3ccco3)c12	-2.77% (inactive)
C/[N+]([O-])=C\c1ccc([N+](=O)[O-])o1	-92.7% (active)
COC(=O)C(C)N=Cc1ccccc1 (stereo unspecified)	-3.67% (inactive)
COC(=O)c1ccc(NC(=O)CN(c2ccc(C)cc2)S(=O)(=O)c2c(C)n[nH]c2C)cc1	12.5% (inactive)
COc1cc(Cl)c(C)cc1NC(=O)CSc1nnc(-c2ccco2)n1CC(C)C	6.88% (inactive)
O=C(NCC1CC1)C1(C(F)(F)F)C/C(=C\CCO)CCCO1 (stereo unspecified)	-14.8% (inactive)
C=CCOc1ccc(/C=C/C(=O)OCC(=O)NC(C)c2ccc(F)cc2)cc1 (stereo unspecified)	-21.6% (inactive)
Oc1ccc(Cl)cc1C1C=C(c2ccc3c(c2)OCO3)NC(c2ccc(F)c(Br)c2)N1 (stereo unspecified)	-24.8% (inactive)

SMILES	activity change
CCN(CC)/[N+]([O-])=N/Oc1cc(O/[N+]([O-])=N/N2CCCC2CO)c([N+](=O)[O-])cc1[N+](=O)[O-] (stereo unspecified)	9.52% (inactive)
Cc1c(C=O)c2ccccc2n1CC(=O)O	21.1% (inactive)
Cc1ccc(-c2ccc(=O)n(Cc3ccc(F)cc3Cl)n2)cc1	-0.457% (inactive)
Cc1ccc2oc(C(=O)N3CCN(C)C[C@@H]3C(C)C)c(C)c2c1	11.8% (inactive)
CCCCNC(=O)Cn1c(SCc2cccc(Cl)c2)nc2ccncc21	12.3% (inactive)
Oc1ccc(Br)cc1C1C=C(c2ccc3c(c2)OCO3)NC(c2ccc(Cl)cc2)N1 (stereo unspecified)	-6.54% (inactive)
Cc1cc(C(=O)N/N=C/c2cc([N+](=O)[O-])cc(C)c2O)n[nH]1	-15.8% (inactive)
CC(=NNC(=O)c1ccncc1)c1ccc(Cl)c(Cl)c1	-4.59% (inactive)
O=[N+]([O-])c1ccc(C=NN=Cc2ccc([N+](=O)[O-])cc2)cc1	12.5% (inactive)
C=C1CCN(Cc2ccc(OC)cc2)S(=O)(=O)c2ccccc21	23.9% (inactive)
Cc1ccccc1NCC(=O)N/N=C\c1ccc([N+](=O)[O-])s1	-89.1% (active)
O=S(=O)(Nc1cccc2cccnc12)c1cccc2cccnc12	-17.9% (inactive)
COc1ccc(Cn2c(=O)[nH]c3cc(C(=O)N4CCN(C(=O)c5ccco5)CC4)ccc3c2=O)cc1	-2.35% (inactive)
O=C(CN1C(=O)NC2(CCCCCC2)C1=O)NCc1cccs1	-9.8% (inactive)
O=C(Cc1ccccc1)Nc1c(C(=O)N2CCCCCC2)cnn1-c1ccccc1	7.39% (inactive)
COC(=O)N/N=C/c1ccc(-c2ccc(Cl)c(Cl)c2)o1	-7.13% (inactive)
Cc1cccc(/C=N/NC(=O)CNc2cccc3ccccc23)n1	-9.25% (inactive)
O=C(COc1ccccc1[N+](=O)[O-])N/N=C/c1ccc[nH]1	5.97% (inactive)
[O-][n+]1ccc(OCc2ccccc2)cc1	23.2% (inactive)
Cc1nc(-c2ccccc2)cn2c1nc1ccccc12	7.53% (inactive)
O=[N+]([O-])c1ccc(S(=O)(=O)N2CCN(c3nc(-c4ccccc4)nc4ccccc34)CC2)cc1	-1.14% (inactive)
COc1ccc(-c2nc3c(c(SCC(=O)Nc4ccc(C(=O)O)cc4)n2)Cc2ccccc2O3)cc1	9.92% (inactive)

SMILES	activity change
COc1cccc(C(=O)c2sc3nc(-c4ccccc4)cc(C(F)(F)F)c3c2N)c1	4.39% (inactive)
CCN(CC)S(=O)(=O)c1ccc(N2CCOCC2)c(NC(=O)c2ccc(=O)n(C)n2)c1	-7.96% (inactive)
Cc1noc(NS(=O)(=O)c2ccc(NC(=O)c3oc4ccc(F)cc4c3C)cc2)c1C	6.55% (inactive)
CN(C)Cc1cn(-c2ccccc2)nc1-c1ccccc1	2.86% (inactive)
O=C(ON=C1CCN(S(=O)(=O)c2ccccc2)CC1)c1ccc(Cl)cc1	-18% (inactive)
COc1ccc(S(=O)(=O)Nc2cccc3cccnc23)c(N)c1	-6.45% (inactive)
Cc1ccc(S(=O)(=O)N2CCN(c3nc(-n4cnc5ccccc54)nc4ccccc34)CC2)cc1	11.1% (inactive)
CC(C)C(C)NC(=O)COc1nc2ccccc2nc1N(C)C1CCCCC1 (stereo unspecified)	0.279% (inactive)
CNC(=O)[C@]1(C(F)(F)F)C[C@H](CCc2ccccc2)CCCO1	-0.81% (inactive)
O=C1C2C(c3ccccc3)CC=CC2C(c2ccoc2)N1Cc1ccccc1 (stereo unspecified)	-9.66% (inactive)
OC[C@@H]1O[C@H](n2cnc3c(SCc4ccccc4)ncnc32)[C@H](O)[C@H]1O	7.24% (inactive)
c1ccc(-n2ncc(-c3nn[nH]n3)n2)cc1	-10.6% (inactive)
Cc1noc(C)c1NC(=O)Nc1ccc2c(c1)C(=O)N([C@H](C)CO)C[C@H](C)[C@@H](CN(C)C(=O)Nc1ccc(C(F)(F)F)cc1)O2	41.7% (inactive)
N#Cc1c(N)nc2c(c1N)CC(C(F)(F)F)O2 (stereo unspecified)	-7.55% (inactive)
O=C(Nc1ncc([N+](=O)[O-])s1)C1COc2ccccc2O1 (stereo unspecified)	-95.9% (active)
CCCCN(C1CCS(=O)(=O)C1)S(=O)(=O)c1ccc(C(C)C)cc1 (stereo unspecified)	-8.89% (inactive)
CCC1(C)Cc2c(sc3[nH]c(=S)n(Cc4ccccc4)c(=O)c23)CO1 (stereo unspecified)	-14.6% (inactive)
CC(Nc1nc(N2CCCC2)nc2ccccc12)c1ccccc1 (stereo unspecified)	3.32% (inactive)
C[C@H](NC(=O)C1CCN(S(=O)(=O)c2ccccc2)CC1)C(=O)NCc1ccccc1	10.6% (inactive)
O=C(Nc1cccc(O)c1)c1ccc(C(=O)c2ccccc2)o1	-8.06% (inactive)
COc1ccc(C2CC(O)(c3ccccc3)Oc3cc(C)cc(C)c32)cc1 (stereo unspecified)	-2.28% (inactive)
Cc1ccc(-c2nn(-c3ccccc3)cc2C(=O)NC2CCC(O)CC2)cc1 (stereo unspecified)	4.06% (inactive)

SMILES	activity change
CS(=O)(=O)N(Cc1ccc(Cl)cc1)c1ccc(C(=O)NCCSCc2ccco2)cc1	4.68% (inactive)
CCOc1nc(NCCN2CCOCC2)nc(Nc2ccc(C)cc2)n1	17.9% (inactive)
CCN(CC)S(=O)(=O)c1cc(C(=O)Nc2cc(S(=O)(=O)N3CCOCC3)ccc2N2CCCC2)ccc1F	-19.1% (inactive)
CCCN1CCC(=O)N(C(CSc2ccc(C)cc2)Cc2ccccc2)CC1 (stereo unspecified)	13% (inactive)
CC(C)C(=O)N1c2ccccc2NC2=C(C(=O)CCC2)C1c1ccc(N(C)C)cc1 (stereo unspecified)	1.62% (inactive)
O=C(Nc1cccc2cccnc12)C(F)(F)F	11.7% (inactive)
CC/C(=C(/c1ccccc1)c1ccc(OCC[N+](C)(C)C)cc1)c1ccccc1	8.29% (inactive)
CCOC(=O)CSc1nnc(CNC(=O)c2ccco2)n1-c1ccc(F)cc1	-0.714% (inactive)
Cc1cccc(NS(=O)(=O)c2ccc(-c3cnc(C4CC4)o3)cc2)c1	23.1% (inactive)
COC(=O)CSc1nnc(NC(=O)CCc2ccccc2)s1	-28.2% (inactive)
NCCCNC(=S)NCCCN(Cc1ccc(Cl)cc1)c1ccc(Br)cn1	-3.06% (inactive)
Cc1n[nH]c(C)c1S(=O)(=O)N1CCCC(C(=O)NCC2COc3ccccc3O2)C1 (stereo unspecified)	1.3% (inactive)
Cc1ncc([N+](=O)[O-])n1CCOC(=O)c1ccc(Br)cc1	-80.4% (active)
Cc1ccc(N2C(=O)C3C(c4ccccc4)(C2=O)C3(c2ccccc2)c2ccccc2)cc1 (stereo unspecified)	6.33% (inactive)
O=S(=O)(c1cccc(C(F)(F)F)c1)N1CCN(c2nc(-c3cccs3)nc3ccccc23)CC1	27.4% (inactive)
O=C(c1ccc(N2CCOCC2)c([N+](=O)[O-])c1)N1CCN(c2ccccc2F)CC1	8.07% (inactive)
COc1ccc(-c2nc(=N)sn2-c2ccccc2)cc1	5% (inactive)
O=C(Cc1c(F)cccc1Cl)Nc1ncc([N+](=O)[O-])s1	-90.9% (active)
CCN(CC)c1nc(C#N)nc(OC)n1	-9.05% (inactive)
N/C(=N\OC(=O)Cc1ccccc1[N+](=O)[O-])c1ccc(Br)cc1	-8.48% (inactive)
